# According to ChEMBL document CHEMBL3988442, “University of Dundee, Small-Polar-MMV Screening Library” (2021):
# About 1,000 (1.4%) of roughly 69,000 compounds showed an effect of 50% or more. This is one part of a sample in which strong results are shown more often than they occur.
# Test system: Leishmania donovani
# Assay: Leishmania intramacrophage assay
# Assay type: functional, organism-based
# Parameters: scale not given: in the data most compounds retested in dose-response had high values
smiles,measurement,setting,value
Fc1cnccc1CN1CCCC2(CCN(c3ncccn3)CC2)C1.O=C(O)C(F)(F)F,Percent Effect,"30.3 µM, […]",6.498%
CC(NCCN1CCC(N(C)C)CC1)c1ccc(Cl)s1 (stereo not drawn),Percent Effect,"30.3 µM, […]",43.03%
Cc1cc(C(C)NCCN2CCC(N(C)C)CC2)c(C)s1 (stereo not drawn),Percent Effect,"30.3 µM, […]",59.42%
CC(NCCN1CCC(N(C)C)CC1)c1ccc(F)cc1N(C)C (stereo not drawn),Percent Effect,"30.3 µM, […]",15.55%
COC1CCN(CCNc2ncc(Br)cc2C)CC1,Percent Effect,"30.3 µM, […]",-8.998%
Cc1cc(Br)cnc1NCCN1CCC(N(C)C)CC1,Percent Effect,"30.3 µM, […]",96.65%
CC(=O)N1CCN(CCNc2ncc(Br)cc2C)CC1,Percent Effect,"30.3 µM, […]",1.457%
COCCN1CCN(Cc2c(C3CCNCC3)[nH]c3ncccc23)CC1.Cl,Percent Effect,"30.3 µM, […]",15.04%
Cn1cc(CN2CCc3onc(C(=O)Nc4cccnc4)c3C2)cn1,Percent Effect,"30.3 µM, […]",24.89%
CC(C)(C)C(=O)N1CCC(c2cnc(-c3cn[nH]c3)cn2)CC1,Percent Effect,"30.3 µM, […]",-18.54%
COc1ccc(Cl)cc1CS(=O)(=O)Cc1nc(C2CC2)no1,Percent Effect,"30.3 µM, […]",28.37%
COc1ccc(Cl)cc1CS(=O)(=O)Cc1noc(C)n1,Percent Effect,"30.3 µM, […]",34.45%
COc1ccc(Cl)cc1CS(=O)(=O)Cc1nc(C)no1,Percent Effect,"30.3 µM, […]",60.61%
O=C(NCCN1CCOCC1)c1cc(-c2ccccc2Cl)[nH]n1,Percent Effect,"30.3 µM, […]",-6.582%
CC(C)c1noc(CN2CCN(C(=O)c3ccncc3F)CC2)n1,Percent Effect,30 µM,25.95%
O=C1C(N2CCN(c3ccc(O)cc3)CC2)CCN1C1CCOCC1 (stereo not drawn),Percent Effect,"30.3 µM, […]",-7.233%
O=C(Nc1ccc(CC(=O)N2CCCC2)cc1)NC1CC1,Percent Effect,"30.3 µM, […]",15.08%
O=C(Nc1ccc(CC(=O)N2CCSCC2)cc1)NC1CC1,Percent Effect,"30.3 µM, […]",50.93%
O=C(Nc1ccc(CC(=O)N2CCSCC2)cc1)NC1CCCC1,Percent Effect,"30.3 µM, […]",-9.117%
O=C1[C@H]2CC[C@H](CN(C3CSCCSC3)C2)N1Cc1cscn1,Percent Effect,"30 µM, 30.03 µM",-11.37%
Cc1cccc(N2CC3(CCN(Cc4nccn4C)C3)CC2=O)c1.O=C(O)C(F)(F)F (stereo not drawn),Percent Effect,"30.3 µM, […]",24.22%
Cc1ccccc1N1CC2(CCN(Cc3nccn3C)C2)CC1=O.O=C(O)C(F)(F)F (stereo not drawn),Percent Effect,"30.3 µM, […]",-1.583%
Cn1cc(N2CC3(CCN(Cc4nccn4C)C3)CC2=O)cn1.O=C(O)C(F)(F)F (stereo not drawn),Percent Effect,"30.3 µM, […]",58.91%
CN(C)CCN1CCCC12CCN(Cc1nccn1C)CC2.O=C(O)C(F)(F)F.O=C(O)C(F)(F)F.O=C(O)C(F)(F)F,Percent Effect,"30.3 µM, […]",52.43%
Cn1cc(CN2CCCC23CCN(Cc2nccn2C)CC3)cn1.O=C(O)C(F)(F)F.O=C(O)C(F)(F)F,Percent Effect,"30.3 µM, […]",22.67%
Cn1ccc(CN2CCCC23CCN(Cc2nccn2C)CC3)n1.O=C(O)C(F)(F)F.O=C(O)C(F)(F)F,Percent Effect,"30.3 µM, […]",27.16%
Cc1ccc(N2CC3(CCN(Cc4nccn4C)C3)CC2=O)s1.O=C(O)C(F)(F)F (stereo not drawn),Percent Effect,"30.3 µM, […]",55.03%
Cn1ccnc1CN1CCC2(CC(=O)N(c3ccsc3)C2)C1.O=C(O)C(F)(F)F (stereo not drawn),Percent Effect,"30.3 µM, […]",19.56%
CN1CC(=O)N(c2cnn(C)c2)CC12CCN(Cc1nccn1C)C2.O=C(O)C(F)(F)F.O=C(O)C(F)(F)F (stereo not drawn),Percent Effect,"30 µM, 30.03 µM",3.871%
OC(COCc1ccccc1Cl)CN1CCC(c2ccn[nH]2)CC1 (stereo not drawn),Percent Effect,30 µM,17.67%
O=C(Cc1csc(-c2ccsc2)n1)N1CCN(c2cnccn2)CC1,Percent Effect,30 µM,8.045%
Cc1cc(C(=O)N2CCn3cc(CN(C)C)nc3C2)no1,Percent Effect,"30.3 µM, […]",18.85%
CC(O)CN1CCN(C(=O)c2ccn(-c3ccc(F)cc3)n2)CC1 (stereo not drawn),Percent Effect,"30.3 µM, […]",-32.18%
Cn1ccc(C(=O)N2CCC(Cc3cnc4[nH]ccc4c3)CC2)n1,Percent Effect,"30 µM, 30.03 µM",27.84%
CO[C@@H]1CC[C@@H](N(C)C(=O)COc2ccc(F)cc2)[C@H]1O,Percent Effect,"30 µM, 30.03 µM",-20.57%
Cc1ccc(C)c(Oc2cc(-n3nc(C)c(C#N)c3N)nc(C)n2)c1,Percent Effect,"30.3 µM, […]",6.945%
CCc1nn(-c2cc(Oc3cc(C)ccc3C)nc(C)n2)c(N)c1C#N,Percent Effect,"30.3 µM, […]",18.36%
CCc1nn(-c2cc(Oc3cc(C)ccc3C)ncn2)c(N)c1C#N,Percent Effect,"30.3 µM, […]",55.59%
NCC(=O)N1CCCC(O)(CN2CCN(c3ccccc3)CC2)CC1 (stereo not drawn),Percent Effect,"30.3 µM, […]",24.84%
Cc1nc(CNC(=O)N2CCN(c3ccc(Cl)cn3)CC2)no1,Percent Effect,"30.3 µM, […]",-6.718%
Cc1nc(CN2CCN(c3ccc(Cl)cn3)CC2)no1,Percent Effect,"30.3 µM, […]",51.54%
CS(=O)(=O)CCN1CCN(c2ccc(Cl)cn2)CC1,Percent Effect,"30.3 µM, […]",0.04205%
CSCCCN1CCN(c2ccc(Cl)cn2)CC1,Percent Effect,"30.3 µM, […]",30.03%
Clc1ccc(N2CCN(CCCN3CCCCC3)CC2)nc1,Percent Effect,"30.3 µM, […]",68.75%
Cc1nc(CN2CCN(Cc3nccn3C)CC2)no1,Percent Effect,"30 µM, 30.03 µM",11.72%
O=C(NCCNc1ccc(C(F)(F)F)cn1)c1ccc(Br)cc1F,Percent Effect,"30 µM, 30.03 µM",-32.97%
CN(Cc1cn[nH]c1-c1ccc(F)cc1)C(=O)CCC1CC1,Percent Effect,"30.3 µM, […]",-4.143%
CCn1cc(CN2CCC(C3CCN(C)CC3)CC2)cc1C#N,Percent Effect,"30.3 µM, […]",8.451%
COc1ccc(/C=C/CN2CCCC3(C2)CN(C)C(=O)O3)cc1 (stereo not drawn),Percent Effect,"30.3 µM, […]",14.77%
COC[C@@]12CC[C@@H](N3CCOCC3)C[C@H]1CCN(c1cc(C)ccn1)C2,Percent Effect,"30.3 µM, […]",28.55%
CC(C)Cn1nc(-c2ccc(C(=O)O)cc2)cc1-c1ccc(F)cc1,Percent Effect,"30.3 µM, […]",41.19%
CCC(O)Cn1nc(-c2ccc(C(=O)O)cc2)cc1-c1cccc(F)c1 (stereo not drawn),Percent Effect,"30.3 µM, […]",29.44%
CCC(O)Cn1nc(-c2ccc(C(=O)O)cc2)cc1-c1ccc(F)cc1 (stereo not drawn),Percent Effect,"30.3 µM, […]",61.24%
Fc1cccc(N2CCc3ncnc(C4CC4)c3CC2)c1,Percent Effect,"30.3 µM, […]",15.99%
COCCCN1C(=O)CC[C@H]2CN(Cc3cc4ccccc4o3)CC[C@H]21,Percent Effect,"30.3 µM, […]",10.23%
CCN1CCC(NC(=O)NC2CCOc3ccc(Br)cc32)CC1 (stereo not drawn),Percent Effect,"30.3 µM, […]",1.839%
c1ccc(C2CN(C3CC3)CC3(CCN(Cc4ncc[nH]4)CC3)C2)cc1 (stereo not drawn),Percent Effect,"30.3 µM, […]",51.92%
CCN1CC(c2ccccc2)CC2(CCN(Cc3ncc[nH]3)CC2)C1 (stereo not drawn),Percent Effect,"30.3 µM, […]",35.04%
CN1CC(c2ccccc2)CC2(CCN(Cc3ncc[nH]3)CC2)C1 (stereo not drawn),Percent Effect,"30.3 µM, […]",16.63%
Cc1ccc(F)c(OC2(C(=O)O)CCN(C(=O)C3CCCC3)CC2)c1,Percent Effect,"30.3 µM, […]",24.64%
CCOC(C)c1nc(CN2CCN(Cc3cccnc3)CC2)cs1 (stereo not drawn),Percent Effect,"30.3 µM, […]",14.45%
Cc1nc(CN2C[C@@H]3CN(c4ncc(F)cn4)C[C@@H]3C2=O)cs1.O=C(O)C(F)(F)F,Percent Effect,"30.3 µM, […]",0.4282%
CN1CCC(N(CCc2ccccc2)C(=O)c2ccoc2)CC1,Percent Effect,"30.3 µM, […]",23.03%
CN1CCC(N(CCc2ccccc2)C(=O)c2ccc(CO)cc2)CC1,Percent Effect,"30.3 µM, […]",30.31%
CN1CCC(N(CCc2ccccc2)C(=O)c2cc[nH]c2)CC1,Percent Effect,"30.3 µM, […]",69.36%
C[C@H]1C(=O)NC[C@H]2CN(Cc3cccc(F)c3)C[C@H]21.O=C(O)C(F)(F)F,Percent Effect,"30.3 µM, […]",4.969%
Cc1cc(CN(C)C(=O)C2CCCN(C(N)=O)C2)no1 (stereo not drawn),Percent Effect,"30.3 µM, […]",-0.7168%
COc1ccc(CNc2cnn(C)c(=O)c2Cl)cc1,Percent Effect,30 µM,56.65%
Cn1ncc(NCc2cc(F)cc(F)c2)c(Cl)c1=O,Percent Effect,"30 µM, 30.03 µM",2.406%
COc1cccc(CNc2cnn(C)c(=O)c2Cl)c1,Percent Effect,"30 µM, 30.03 µM",34.79%
Cn1ncc(NCc2cccc(COC(C)(C)C)c2)c(Cl)c1=O,Percent Effect,"30 µM, 30.03 µM",51.11%
CC(C)OCc1cccc(CNc2cnn(C)c(=O)c2Cl)c1,Percent Effect,30 µM,21.9%
Cn1ncc(NCc2cccc(F)c2)c(Cl)c1=O,Percent Effect,30 µM,13.08%
COc1ncccc1CN1CC[C@]2(C[C@@H](OCc3ccccn3)CO2)C1.O=C(O)C(F)(F)F.O=C(O)C(F)(F)F.O=C(O)C(F)(F)F,Percent Effect,"30.3 µM, […]",-3.573%
Nc1nnnn1NCc1cccc(Cl)c1Cl,Percent Effect,"30.3 µM, […]",4.224%
O=C(CCc1ccsc1)N1CCCC(n2cncn2)C1 (stereo not drawn),Percent Effect,30 µM,18.97%
Cc1nccn1C1CCCN(C(=O)c2cccc(OCC(N)=O)c2)C1 (stereo not drawn),Percent Effect,30 µM,14.8%
COc1nccnc1N1CCC2(CC1)[C@H](O)C[C@@H]2OCCN(C)C,Percent Effect,"30.3 µM, […]",13.35%
Cl.NC1CCc2nc(-c3ccncc3)nc(Nc3cccc(F)c3)c2C1 (stereo not drawn),Percent Effect,"30.3 µM, […]",64.39%
O=C(Nc1cccc(F)c1)NC1CCN(Cc2ccncc2)CC1,Percent Effect,"30.3 µM, […]",20.9%
Cc1sc2c(C3CCNCC3)nc(Nc3cccc(F)c3)n2c1C.Cl,Percent Effect,"30.3 µM, […]",-10.63%
c1cc(-c2nc3c(c(NCCn4ccnn4)n2)CCNCC3)ccn1,Percent Effect,"30.3 µM, […]",24.72%
c1csc(CCNc2nc(-c3ccncc3)nc3c2CCNCC3)c1,Percent Effect,"30.3 µM, […]",9.747%
CNC(=O)c1cccc(CN2CCC(N(C)Cc3noc(C)n3)C2)c1 (stereo not drawn),Percent Effect,"30.3 µM, […]",-22.53%
CNc1cc(C2CCCN(S(=O)(=O)c3cn[nH]c3)C2)ccn1 (stereo not drawn),Percent Effect,"30.3 µM, […]",9.494%
CCN1CCN(C2CCN(Cc3c(C)noc3C)CC2)C1=O,Percent Effect,"30 µM, 30.03 µM",32.64%
Cc1cccc(C2CCCN2Cc2nc(N)nc(N(C)C)n2)c1C (stereo not drawn),Percent Effect,"30.3 µM, […]",37.96%
CN(C)c1nc(N)nc(CN2CCCC2c2ccsc2)n1 (stereo not drawn),Percent Effect,"30.3 µM, […]",83.34%
Cc1nc(CN2CCCC2c2ccsc2)nc2ccccc12 (stereo not drawn),Percent Effect,"30 µM, 30.03 µM",47.19%
CN(C)c1nc(N)nc(CN2CCCC2c2cccs2)n1 (stereo not drawn),Percent Effect,"30.3 µM, […]",87.57%
CN(C)c1nc(N)nc(CN2CCCC(c3ccccc3)CC2)n1 (stereo not drawn),Percent Effect,"30.3 µM, […]",6.795%
CCCc1noc(CN2CCCC2c2ccsc2)n1 (stereo not drawn),Percent Effect,"30 µM, 30.03 µM",16.77%
OC1(CNCCc2csc(-c3cccnc3)n2)CCNC1 (stereo not drawn),Percent Effect,"30.3 µM, […]",17.55%
CN1CCn2c(-c3cccc(F)c3)cnc2C12CCN(CC1CC1)CC2.O=C(O)C(F)(F)F.O=C(O)C(F)(F)F.O=C(O)C(F)(F)F,Percent Effect,"30.3 µM, […]",7.679%
CCc1cc(=O)[nH]c(-c2ccc(NCCc3ccc(O)cc3)nc2)n1,Percent Effect,"30.3 µM, […]",10.3%
Cc1nc(-c2ccc(NCCc3ccc(O)cc3)nc2)[nH]c(=O)c1C,Percent Effect,"30.3 µM, […]",67.3%
Cc1nc(CCNc2ccc(-c3nc(C)c(C)c(=O)[nH]3)cn2)cs1,Percent Effect,"30.3 µM, […]",-24.43%
CCOCC1c2c(cnn2CC2CC2)CCN1C(=O)c1ccncn1.O=C(O)C(F)(F)F (stereo not drawn),Percent Effect,"30.3 µM, […]",-17.31%
